{"source": "paper PMC4552634", "about": "“A New Set of Chemical Starting Points with Plasmodium falciparum Transmission-Blocking Potential for Antimalarial Drug Discovery” (PLoS ONE, 2015)", "note": "Hit rate of the full screen: of about 13,000 compounds, about 3,200 (25%) showed an effect of 50% or more. Some of the results follow."}
{"tested_on": "P. falciparum stage V gametocytes", "set-up": "BacTiter-Glo ATP luminescence viability of purified stage V gametocytes in 384-well plates, per cent inhibition versus DMSO", "settings": "48 h, 5 µM; inhibitor", "units": {"% Inhibition": "%"}}
{"molecule": "O=C(NCCN1CCCCC1)c1ccc(Nc2nccc(Nc3ccc(Oc4ccccc4)cc3)n2)cc1", "note": "[TCMDC-138608]", "% Inhibition": -29.44}
{"molecule": "Cc1cc(C(=O)N(Cc2ccc(-c3ccc(CNCCc4ccc(S(C)(=O)=O)cc4)cn3)cc2)C(C)CN(C)C)ccc1[N+](=O)[O-]", "note": "(stereo not drawn) [TCMDC-141521]", "% Inhibition": 51.26}
{"molecule": "CCc1cccc2c(C#N)cn(CC(=O)NCCc3ccccc3)c12", "note": "[TCMDC-124363]", "% Inhibition": 56.03}
{"molecule": "COc1ccc2nc(N=C3NC4(c5ccccc5)NC(=Nc5nc6ccc(OC)cc6[nH]5)NC4(c4ccccc4)N3)[nH]c2c1", "note": "(stereo not drawn) [TCMDC-139632]", "% Inhibition": -5.623}
{"molecule": "Cc1nnc2c(NC(=O)NC3CCCC3)cc3cc(-c4ccc(CN(C)C)cc4)ccc3n12", "note": "[TCMDC-136487]", "% Inhibition": 88.82}
{"molecule": "O=C(/C=C/c1ccc(Cl)c(Cl)c1)NC1CCC(CN2CCC(c3c[nH]c4ccccc34)CC2)CC1", "note": "(stereo not drawn) [TCMDC-139447]", "% Inhibition": 56.58}
{"molecule": "CC(C)(C)NCCN(Cc1ccc(-c2ccc(C(F)(F)F)cc2)cc1)C(=O)Cn1c(SCc2ccc(F)cc2)nc(=O)c2c1CCC2", "note": "[TCMDC-140978]", "% Inhibition": 110.1}
{"molecule": "CC(C)c1cn2c3c(cc(C(=O)N[C@@H](Cc4ccccc4)[C@H](O)CNC4CCCCC4)cc13)N(C)S(=O)(=O)CC2", "note": "[TCMDC-135533]", "% Inhibition": 94.75}
{"molecule": "COc1ccc(NC(=O)Nc2ccc(C)c(-c3ccc(C(=O)NCCN4CCCC4)cc3)c2)cc1", "note": "[TCMDC-134196]", "% Inhibition": -27.29}
{"molecule": "O=C(/C=C/c1ccc(Cl)c(Cl)c1)NCCC(CN1CCC(c2c[nH]c3ccccc23)CC1)c1ccccc1", "note": "(stereo not drawn) [TCMDC-139621]", "% Inhibition": 20.48}
{"molecule": "O=C(Nc1ccc2c(c1)CCC2)c1cnc(N2CCN(c3ccncc3)CC2)c(Cl)c1", "note": "[TCMDC-134596]", "% Inhibition": 8.854}
{"molecule": "CCOc1ccccc1CCNCC1CCN(CC2CCCCC2)CC1", "note": "[TCMDC-141347]", "% Inhibition": 95.36}
{"molecule": "N#Cc1cccc(Nc2nccc(NCC(O)c3cccc(C(F)(F)F)c3)n2)c1", "note": "(stereo not drawn) [TCMDC-136580]", "% Inhibition": -40.58}
{"molecule": "Cc1nnc2c(NC(=O)NC3CCCC3)cc3ccc(-c4cccc(CN(C)C)c4)cc3n12", "note": "[TCMDC-136731]", "% Inhibition": 62.95}
{"molecule": "CCN(CC)CCN(Cc1ccc(-c2ccc(C#N)cc2)cc1)C(=O)Cn1c(CCc2cccc(F)c2F)nc(=O)c2ccccc21", "note": "[TCMDC-141150]", "% Inhibition": 0.7472}
{"molecule": "O=C(Nc1cccc(F)c1)N[C@H]1CCN(CCCCCNC(=O)C2CC2c2ccc(Cl)c(Cl)c2)C1", "note": "(stereo partly drawn) [TCMDC-136261]", "% Inhibition": -0.7596}
{"molecule": "COc1ccc2nccc(N(C)CC3(O)CCN(CCc4ccc5c(c4)OCCO5)CC3)c2n1", "note": "[TCMDC-141473]", "% Inhibition": 35.78}
{"molecule": "CC(C)NCc1ccc(-c2cccc(CN3CCC(c4ccccc4)CC3)c2)c(C(=O)NCC2CCCCC2)c1", "note": "[TCMDC-134701]", "% Inhibition": 29.45}
{"molecule": "COc1cc(NC(=O)Nc2cc(C)nc3ccccc23)cc(OC)c1", "note": "[TCMDC-139821]", "% Inhibition": 78.53}
{"molecule": "COc1ccc(C(=O)Nc2cc(Br)c3c(c2)CNCC3)cc1Br", "note": "[TCMDC-139727]", "% Inhibition": 19.9}
{"molecule": "CC(C)c1ccc(NC(=O)N2CCc3ccc(OCCN(C(C)C)C(C)C)cc32)c(Br)c1", "note": "[TCMDC-140252]", "% Inhibition": 63.96}
{"molecule": "CN(C)CCn1c(=N)n(CC(O)c2ccc(Cl)c(Cl)c2)c2ccccc21", "note": "(stereo not drawn) [TCMDC-125810]", "% Inhibition": 59.92}
{"molecule": "CCNc1cc(C)nc(Nc2ccc(NC(=O)c3c(F)cccc3Cl)cc2)n1", "note": "[TCMDC-124984]", "% Inhibition": 3.1}
{"molecule": "O=C(/C=C/c1ccc(C(F)(F)F)cc1)NCCCCCN1CCCN(C(=O)Nc2ccc(Cl)c(Cl)c2)CC1", "note": "[TCMDC-136104]", "% Inhibition": -57.55}
{"molecule": "CN(C)CCNC(=O)c1ccc2c(c1)n(C1CCN(S(=O)(=O)c3ccc(-c4ccccc4)cc3)CC1)c(=O)n2CC1CCCCC1", "note": "[TCMDC-135414]", "% Inhibition": 22.96}
{"molecule": "CC1(C)N=C(N)N=C(N)N1OCCCNC(=O)c1ccc(C(=O)NCCCON2C(N)=NC(N)=NC2(C)C)cc1", "note": "[TCMDC-131677]", "% Inhibition": 3.216}
{"molecule": "COc1cc(C(=O)NC2CCC(CN3CCC(c4c[nH]c5ccccc45)CC3)CC2)cc(Cl)n1", "note": "(stereo not drawn) [TCMDC-139937]", "% Inhibition": 89.84}
{"molecule": "CC1CN(c2cc(=O)n(Cc3cccc(NC(=O)Nc4ccc(-c5ccccc5)cc4)c3)cn2)CC(C)N1", "note": "(stereo not drawn) [TCMDC-133365]", "% Inhibition": -7.987}
{"molecule": "O=C(Nc1ccc(OC2CCN(Cc3ccc(F)cc3)CC2)c(Cl)c1)c1cccs1", "note": "[TCMDC-133746]", "% Inhibition": 32.62}
{"molecule": "OCCN1CCN(c2ccc(Nc3ccnc4cc5ccccc5cc34)cc2)CC1", "note": "[TCMDC-123915]", "% Inhibition": 73.35}
{"molecule": "Cc1nnsc1C(=O)Nc1ccc(-c2ccc(-c3nc4ccccc4[nH]3)s2)cc1", "note": "[TCMDC-137077]", "% Inhibition": 0.7938}
{"molecule": "COc1ccc(Cl)cc1N1CCN(CCCNC(=O)c2ccc(-c3nc4ccc(C(F)(F)F)cc4[nH]3)c(C)c2)CC1", "note": "[TCMDC-140121]", "% Inhibition": -20.72}
{"molecule": "COc1cc2nccc(Nc3ccc(OCc4ccc(NC(C)=O)cc4)cc3)c2cc1OC.Cl", "note": "[TCMDC-138198]", "% Inhibition": -13.16}
{"molecule": "COc1ccc2nc(N(CCCn3ccnc3)C(=O)C=Cc3cccs3)sc2c1", "note": "[TCMDC-124926]", "% Inhibition": -10.06}
{"molecule": "CCCC(C)N(Cc1ccc(C(C)(C)C)cc1)C(=O)c1ccc(OC)cc1", "note": "(stereo not drawn) [TCMDC-139782]", "% Inhibition": 14.81}
{"molecule": "NC(=O)c1cccc(Nc2nccc(Nc3ccc4[nH]c(-c5ccccc5)cc4c3)n2)c1", "note": "[TCMDC-138678]", "% Inhibition": -94.87}
{"molecule": "COc1ccc(-c2cccc(NC(=O)c3cccc(C#N)c3)c2)cc1CN1CCCN(C)CC1", "note": "[TCMDC-132621]", "% Inhibition": 35.38}
{"molecule": "CN(C)CCOc1ccc2[nH]c(-c3cccc(OCc4ccccc4)c3)nc2c1C#N", "note": "[TCMDC-133765]", "% Inhibition": 4.095}
{"molecule": "CCN(CC)CCN(Cc1ccc(-c2ccc(C(F)(F)F)cc2)cc1)C(=O)Cn1cc(Cc2cnn(C)c2)c(=O)n2nc(-c3ccccc3)cc12", "note": "[TCMDC-140690]", "% Inhibition": 119.2}
{"molecule": "CC1(C)N=C(N)N=C(N)N1OCCCc1ccccc1", "note": "[TCMDC-131689]", "% Inhibition": 3.846}
{"molecule": "CCOc1ccc(Nc2cc(C)nc(Nc3ccc(OCC)cc3)n2)cc1", "note": "[TCMDC-125772]", "% Inhibition": -32.28}
{"molecule": "O=C(NCc1cccc(F)c1)c1ccc(O)c(-c2cc(Cl)cc(Cl)c2)c1", "note": "[TCMDC-140157]", "% Inhibition": -3.983}
{"molecule": "Cc1c(C)n(C2CCCC2)c2ncnc(OC3CCN(CC(=O)NC4CC4)CC3)c12", "note": "[TCMDC-133310]", "% Inhibition": -5.87}
{"molecule": "Cc1ccc(C(=O)Nc2ccc(-c3nc4ccccc4[nH]3)cc2)cc1S(=O)(=O)N1CCOCC1", "note": "[TCMDC-124532]", "% Inhibition": -13.26}
{"molecule": "c1ccc(-c2nc(NC3CCCCC3)cc(C3CC3)n2)nc1", "note": "[TCMDC-125825]", "% Inhibition": 105.2}
